An excerpt weighted towards active compounds, which were near 3.4% of everything screened.
SMARCA2 act = SMARCA2 function activation, primary screen; MG213 cells, MMTV-luciferase reporter, dexamethasone, overnight; activation, % at 9.1 µM; hit rate 1% among 370,000; AID 652017; in the data active = activation above about 7.8%;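 also: 0% = vehicle wells and 100% = reference activator wells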
Cardio protect = modulators protecting cardiomyocytes from myocardial damage; H9c2 cardiomyocytes, H2O2 injury protection, ATPLite, 2 h; protection from H2O2 cell death, % at 20 µM; hit rate 0.63% among 360,000; AID 588492;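 active = compounds giving at least 50% protection of heart cells from peroxide-induced death in the single-dose screen, raw or plate-pattern-corrected value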;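 also: 0% = DMSO wells with peroxide and 100% = DMSO wells without peroxide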
FXN GAA850 act = increases GAA850 frataxin promoter reporter activity; HEK293 lucGAA850 FXN promoter luciferase reporter, 24 h; percent of 10 µM SAHA response; activation, % at 6 µM; hit rate 0.56% among 360,000; AID 540364;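 active = activation above the average of all compounds screened plus 3 SD, cutoff fixed separately per campaign, cut at about 7.5% in these data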;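 also: 0% = DMSO wells and 100% = 10 µM SAHA wells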
NR2F2 inh = NR2F2 (human) inhibition, primary screen; P24468; HEK293T NGFI-A luciferase reporter, luminescence; inhibition, % at 8.6 µM; hit rate 0.7% among 370,000; AID 686940;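 active = inhibition above a per-plate cutoff, mean inhibition of test wells between control levels plus 3 SD, cut at about 38% in these data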;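 also: cells cotransfected with COUP-TFII expression vector driving the NGFI-A reporter; 0% = median of COUP-TF2 test wells and 100% = reporter-only cells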
Target sequence (P24468 whole entry, looked up): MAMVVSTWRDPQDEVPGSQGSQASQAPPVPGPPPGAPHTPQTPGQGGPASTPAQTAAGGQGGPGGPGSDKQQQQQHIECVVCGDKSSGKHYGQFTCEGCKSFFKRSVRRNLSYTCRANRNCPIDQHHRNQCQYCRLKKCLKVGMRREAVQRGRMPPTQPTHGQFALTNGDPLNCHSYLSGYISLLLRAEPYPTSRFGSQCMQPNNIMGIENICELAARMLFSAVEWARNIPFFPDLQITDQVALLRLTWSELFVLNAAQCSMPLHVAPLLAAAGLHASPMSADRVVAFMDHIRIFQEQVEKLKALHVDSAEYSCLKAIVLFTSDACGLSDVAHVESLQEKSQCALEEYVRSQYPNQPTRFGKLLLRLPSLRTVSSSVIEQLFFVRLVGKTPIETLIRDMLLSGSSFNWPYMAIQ
GalR3 antagonist = human GalR3 antagonism | HEK293 GalR3-CNG cAMP membrane potential fluorescence; galR3 body fused to GalR1 C-terminus | O60755 | inhibition, % at 3 µM | hit rate 0.44% among 360,000;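 active = inhibition above the screen-wide average plus 3 SD, cut at about 13% in these data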;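 also: forskolin and galanin both at EC90 stimulate the cells; cAMP rise reported by CNG channel membrane potential dye signal; 0% = forskolin plus galanin with DMSO and 100% = forskolin alone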
Target sequence (O60755 1-299 limits assumed): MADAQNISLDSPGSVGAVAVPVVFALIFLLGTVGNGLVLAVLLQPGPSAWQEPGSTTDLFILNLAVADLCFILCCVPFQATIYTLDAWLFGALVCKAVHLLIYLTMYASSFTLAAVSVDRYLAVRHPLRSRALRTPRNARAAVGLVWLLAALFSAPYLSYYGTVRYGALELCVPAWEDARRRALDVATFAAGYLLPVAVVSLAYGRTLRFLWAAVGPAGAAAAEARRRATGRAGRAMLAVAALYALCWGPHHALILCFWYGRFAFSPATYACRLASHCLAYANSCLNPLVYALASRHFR
Gli-Sufu block = blocks Gli-Sufu signaling in a luciferase reporter; Sufu-KO-LIGHT fibroblasts, Gli luciferase reporter luminescence; inhibition, % at 5 µM; hit rate 0.74% among 340,000; AID 588413;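 active = inhibition above about 55%, limit read from the data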;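 also: 0% = DMSO-treated cells and 100% = wells with medium but no cells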
SMARCA2 conf = confirmation of SMARCA2 (BRM) function activators; shares compounds with SMARCA2 act; MG213 cells, MMTV-luciferase with dexamethasone, luminescence, overnight; MG213 cells expressing E1A, Rb sequestered; DMSO wells 0%, reference activator 100%; activation, % at 9.1 µM; hit rate 30% among 3,500; AID 652260;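 active = activation above its plate's cutoff, the mean activation of tested wells plus 3 SD, cut at about 7.9% in these data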
VP16 Luc act = counter-screen for SMARCA2 activators: GAL4-VP16 luciferase reporter activation; shares compounds with SMARCA2 act; HEK293 GAL4-VP16 pG5luc reporter, luciferase luminescence; scaled: DMSO wells 0%, SAHA wells 100%; activation, % at 9.1 µM; hit rate 41% among 3,500; AID 686939;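 active = activation above the solvent-only control well mean plus 3 SD, averaged across control plates, cut at about 5.2% in these data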
Active calls of the source: *; . = no result given.

SMILES	SMARCA2 act	Cardio protect	FXN GAA850 act	NR2F2 inh	GalR3 antagonist	Gli-Sufu block	SMARCA2 conf	VP16 Luc act
COCCN(C(=O)c1ccccc1OC1CCN(S(C)(=O)=O)CC1)C(C)C	8.1*	3.2	2.3	0.6	1.1	-3.4	-0.4	1.0
CC1(C)C(=O)Nc2ccccc2N1C(=O)Cn1ncc(Cl)c(Cl)c1=O	18.6*	-20.2	7.2	6.5	-4.3	2.6	22.6*	0.5
CCC(=O)NC(c1ccccc1)c1nc2ccccc2[nH]1 (centres undefined)	8.5*	-5.8	4.1	-30.4	-3.3	-14.9	2.9	2.4
O=C(CC1(O)C(=O)Nc2cc(Cl)cc(Cl)c21)c1ccncc1 (centres undefined)	11.1*	-6.7	1.5	-13.9	-4.6	5.1	0.1	0.1
COc1ccc(C(C)c2cn(C)c3ccccc23)cc1 (centres undefined)	-0.1	.	.	0.9	.	.	.	.
O=C(NCCc1ccc(Cl)cc1)c1ccc2nccnc2c1	9.4*	1.3	1.4	-43.5	-1.4	-89.2	9.6*	9.9*
CC(COc1cccc(F)c1)CN1CCC(C(O)(c2ccccc2)c2ccccc2)CC1 (centres undefined)	-5.7	.	.	-21.4	.	.	.	.
Cc1nc(C(F)(F)F)ccc1C(=O)N1CCC1(C)C(=O)NCc1cccs1 (centres undefined)	-0.2	-0.1	-0.1	9.6	-0.2	.	.	.
C/C(=N\NC(=O)c1ccc(NS(=O)(=O)c2cccs2)cc1)c1ccc(Cl)cc1	9.1*	6.2	1.4	1.7	-1.9	8.6	3.2	-0.3
COc1ccc(/C=C/C(=O)c2cc(F)ccc2OC(=O)c2ccc(OC)c(OC)c2)cc1OC	-1.0	17.1	2.7	-12.0	-9.7	-0.3	.	.
CCc1ccc(NC(=O)c2ccccc2Br)cc1	9.9*	-6.1	5.9	-42.2	-5.3	-87.0	4.6	10.1*
COc1cccc2c3c(c(=O)[nH]c12)CC(C)(C)O3	12.1*	-5.0	1.4	-19.3	-5.1	-9.3	-0.8	-0.2
C/C(CC(=O)Nc1ccc(F)cc1)=N\NC(=O)c1ccccn1	9.2*	2.0	2.7	-76.1	2.4	0.3	-3.1	4.9
CCN(CC)c1c([N+](=O)[O-])ncn1C	0.2	-0.9	1.4	2.0	-1.0	5.5	.	.
COc1ccc(NC(=O)c2sccc2C)cn1	14.1*	5.1	4.3	-11.0	0.9	-35.7	3.0	1.8
COc1ccc(C(=O)/C=C/c2ccccc2)c(O)c1	8.2*	-10.1	3.0	-29.5	-6.0	-26.0	3.8	2.0
O=C(/C=C/c1c(Cl)cccc1Cl)NCCc1ccccc1	10.6*	-7.2	1.1	-21.8	-2.4	-16.1	3.5	4.5
CN1CCc2c(c3ccccc3n2Cc2ccccc2)C1	-1.7	9.0	-2.8	-21.3	-8.4	-2.6	-2.0	1.6
Cn1sccc1=O	9.4*	-0.4	1.3	15.4	-4.9	4.0	16.6*	2.1
Cc1cccc(C(=O)OCC(=O)NCC2CCCO2)c1O (centres undefined)	9.2*	-0.1	2.8	-9.5	-6.4	-10.1	1.3	0.0
COc1ccc(C(=O)C=Cc2cccs2)c(O)c1	8.2*	-20.9	5.5	-23.2	-1.8	-32.6	5.4	5.7*
CCOc1ccc(-c2cc(C(=O)NCCOC)[nH]n2)c(C)c1	7.2	3.1	1.3	14.6	-6.8	.	.	.
CCN(CC)CCNC(=O)c1ccc(NCN2C(=O)NC(c3ccccc3)(c3ccccc3)C2=O)cc1	8.0*	.	.	-6.1	-5.5	.	3.2	1.8
CCc1cc2ccc(C)c(C)c2nc1SCC(=O)NNC(=O)c1ccco1	-1.0	5.2	0.2	-3.1	-1.2	-27.7	.	.
Cc1ccc(-c2noc(C3CCCN(C(=O)c4ccccc4Br)C3)n2)o1 (centres undefined)	-0.4	1.7	2.3	-14.3	-5.1	-32.9	.	.
SMILES	SMARCA2 act	Cardio protect	FXN GAA850 act	NR2F2 inh	GalR3 antagonist	Gli-Sufu block	SMARCA2 conf	VP16 Luc act
C[C@H](c1ccccc1)N1C[C@H](COCc2ccccc2)Oc2cc(N3CCC[C@@H]3CO)ccc2S1(=O)=O	0.3	.	.	17.8	-4.0	.	.	.
Cc1ccc(S(=O)(=O)N(C)CC(=O)NNC(=O)Cc2cccc(F)c2)cc1	-2.9	-2.5	-0.5	7.6	-2.3	-3.0	.	.
Cc1cccc(NC(=O)c2ccc([N+](=O)[O-])o2)n1	11.4*	10.1	3.6	-9.3	-3.8	4.1	15.1*	2.8
CCc1ccc(/C=C2\Oc3c(ccc(O)c3CN3CCN(CCO)CC3)C2=O)cc1	0.1	7.3	-1.8	6.3	-0.8	-17.1	.	.
Cc1ccc(CNC(=O)C2CC(=O)N(c3ccc(OCC(=O)N4CCCC4)cc3)C2)cc1 (centres undefined)	-0.3	8.9	0.9	-4.0	-2.7	23.9	.	.
COc1ccc(NC(=O)CC23CC4CC(CC(Br)(C4)C2)C3)c(OC)c1	-3.3	0.9	2.8	-9.3	-9.6	-11.7	.	.
CCn1cc(C(=O)O)c(=O)c2cc(F)c(N3CCN(C(=S)NC(=O)c4ccccc4Cl)CC3)cc21	9.1*	5.9	0.3	-7.1	-7.4	-8.7	2.9	1.6
Cc1cc(NC(=O)CN(C)CCOc2ccccc2)ccc1Br	8.4*	-9.9	-0.6	-12.4	-5.5	-1.8	0.1	2.2
Cc1ccc(C)c(NCC(=O)c2ccc(Cl)cc2)c1	5.6	-7.9	0.0	-34.2	-5.0	-15.6	.	.
CCOC(=O)c1sc(=NC(=O)c2cccs2)n(C)c1C	11.9*	-14.1	6.6	-24.9	-7.3	-98.5	7.6	13.7*
CC1(C)CC(=O)C2=C(C1)OC(c1ccncc1)C(C#N)=C2N (centres undefined)	-1.6	-0.6	1.0	-2.2	-0.9	7.6	.	.
COC(=O)C1C2CC3c4[nH]c5cc(OC)ccc5c4CCN3CC2CC(OC(=O)CC(C)=O)C1OC (centres undefined)	-4.6	11.3	0.0	-0.2	-3.0	3.9	.	.
O=C(O)c1ccc2nc(-c3ccccc3)c(-c3ccccc3)nc2c1	10.2*	0.6	0.8	18.6	-11.8	-9.9	4.0	1.6
Cc1cc(C)nc(Nc2nc(=O)c3ccccc3s2)n1	8.8*	29.3	0.9	-4.9	-4.1	0.7	4.1	14.2*
Cc1sc2nc(SCC(=O)Nc3ccc(Cl)c(C(=O)O)c3)[nH]c(=O)c2c1C	8.8*	-2.0	4.1	-40.0	-2.6	-18.4	9.2*	8.9*
CCCCCCCCN1C(=O)[C@@H](CC(=O)NCCCOC)C[C@@]2(C(=O)OC)C1=C[C@H](C(C)C)O[C@@H]2C1CC1	0.9	.	.	-6.4	.	.	.	.
CCOC(=O)c1ccc(Cl)c(NC(=O)c2ccc(-c3ccccc3)cc2)c1	-0.1	2.3	2.1	-15.0	-0.4	-35.7	.	.
Cc1ccc(C(=O)Oc2oc(-c3ccco3)nc2C=Nc2ccc(Cl)cc2)cc1	8.0*	-29.0	2.3	-55.1	1.0	-104.0	1.6	20.3*

Screening data (PubChem BioAssay)
